The values that follow come from PubChem BioAssay (EPA / NIEHS).

Calls of active or inactive are those of the source. Rule for the calls: active = hit-call score of the fitted dose curve at least 0.9, where 1 is the maximum; inactive = score below 0.9.

The AC50 is the concentration giving half of the maximal activity seen.

Read-out in the experiment: Monocyte Chemoattractant Protein-1 (MCP1), CCL2 (gene 6347)
Nature of the experiment: BSK_3C_MCP1: BioMAP Diversity Plus: 3C Assay for Monocyte Chemoattractant Protein-1 (MCP1) Biomarker Activity (AID 2283017). The conditions noted are these: primary human endothelial cells (HUVEC); actives raise or lower the signal. On the procedure:
BSK_3C is a cell-based, multiplexed-readout assay that uses umbilical vein endothelium, a human vascular primary cell, with measurements taken at 24 hours after chemical dosing in a 96-well plate.BSK_3C_MCP1 is an assay component measured in the BSK_3C assay. It measures MCP-1 antibody related to regulation of gene expression using ELISA technology.Data from the assay component BSK_3C_MCP1 was analyzed into 1 assay endpoint. This assay endpoint, BSK_3C_MCP1, was analyzed with bidirectional fitting relative to DMSO as the negative control and baseline of activity. Using a type of binding reporter, gain or loss-of-signal activity can be used to understand changes in the signaling as they relate to the gene CCL2. Furthermore, this assay endpoint can be referred to as a primary readout, because this assay has produced multiple assay endpoints where this one serves a signaling function. To generalize the intended target to other relatable targets, this assay endpoint is annotated to the cytokine intended target family, where the subfamily is chemotactic factor.
The levels of cell surface (or secreted, indicated by the prefix "s") biomarker endpoints were measured by ELISA. Overt cytotoxicity to cells in confluent adherent cultures (all systems other than the BT system) was assessed by measuring total protein levels using sulforhodamine B (SRB) staining in parallel cultures at the time of biomarker measurements, indicated as SRB endpoints. For proliferation assays for adherent cell types, individual cell types are cultured at sub-confluence and relative cell numbers quantified by SRB staining at time points optimized for each system (48 h: 3C and CASM3C systems; 72 h: BT and HDF3CGF systems; 96 h: SAg system). SRB was performed by staining cells with 0.1% SRB after fixation with 10% TCA and reading wells at 560 nm.Viability and proliferation of PBMC (T cells) was quantified by Alamar Blue reduction for the SAg and BT systems. For PBMC viability (referred to as PBMC Cytotoxicity within the assay endpoint names), cells were plated (75,000/well in a 96-well plate) and then chemical samples added for 1 h before addition of activators, SEB and TSST-1 (20 ng/mL final concentration each). Cells were incubated for 90 h. Then, Alamar Blue (20 uL/well) (Invitrogen, Cat DAL1100) was added for 6 h, and the plates were read with a fluorescence microplate reader at 546/580 nm (excitation/emission). For PBMC proliferation, cells were plated and activated as above but incubated for only 16 h prior to addition of Alamar Blue. Plates were read after 6 h.
On to `CC1=CC(=O)CC(C)(C)C1`, for which the outcome was inactive.

With `O=C(O)c1cccc(N(Cc2cccnc2)c2ccc(OC(F)F)c(OC(F)F)c2)c1`, the outcome was inactive.

In the case of `NC(=O)NO`, the outcome was inactive.

Take `CC(C)=CCC/C(C)=C/CO`: the result was inactive.

As to `O=C(CCCCCCCCc1cccnc1)N1CCC(C=C(c2ccccc2)c2ccccc2)CC1`, the AC50 was 8.66 µM (active).

For `CCNc1ccccc1`, the outcome was inactive.

In the case of `O=c1n(CC2CO2)c(=O)n(CC2CO2)c(=O)n1CC1CO1` (stereo not given), the AC50 was 20 µM (active).

In the case of `CC1(C)C(=O)N(Br)C(=O)N1Br`, the outcome was inactive.

As to `Nc1nc2ncc(CNc3ccc(C(=O)N[C@@H](CCC(=O)O)C(=O)O)cc3)nc2c(=O)[nH]1`, the outcome was inactive.

In the case of `CC[C@H]1OC(=O)[C@H](C)[C@@H](O[C@H]2C[C@@](C)(OC)[C@@H](O)[C@H](C)O2)[C@H](C)[C@@H](O[C@@H]2O[C@H](C)C[C@H](N(C)C)[C@H]2O)[C@](C)(O)C[C@@H](C)C(=O)[C@H](C)[C@@H](O)[C@]1(C)O`, the outcome was inactive.

In the case of `Cc1[nH]cnc1C[C@H]1CCc2c(C)c3ccccc3n2C1=O`, the AC50 is 27.5 µM (active).

On to `Cc1ccc(O)cc1`, for which the outcome was inactive.

`CCC(C)(C)C(=O)O[C@H]1C[C@@H](C)C=C2C=C[C@H](C)[C@H](CC[C@@H]3C[C@@H](O)CC(=O)O3)[C@H]21`: the AC50 was 18.6 µM (active).

`CCN(C(=O)c1cc(C)cc(OC[C@H](C)Nc2ccncc2)c1)C(C)C`: the outcome was inactive.

Turning to `O=C1CCCCCN1`, the outcome was inactive.

In the case of `COCCOc1cc2cc(C(=O)NC3CCN(C(C)C)CC3)n(CC(=O)Nc3ccc(Cl)cn3)c2cn1`, the outcome was inactive.

Consider `CCCCCCCCCCCCc1ccccc1`, for which the outcome was inactive.

Take `Clc1nc(Cl)c(Cl)c(Cl)c1Cl`: the outcome was inactive.

`On1ccccc1=S`: the AC50 is 28.8 µM (active).

On to `O=C(OC[C@H]1O[C@@H](OC(=O)c2cc(O)c(O)c(OC(=O)c3cc(O)c(O)c(O)c3)c2)[C@H](OC(=O)c2cc(O)c(O)c(OC(=O)c3cc(O)c(O)c(O)c3)c2)[C@@H](OC(=O)c2cc(O)c(O)c(OC(=O)c3cc(O)c(O)c(O)c3)c2)[C@@H]1OC(=O)c1cc(O)c(O)c(OC(=O)c2cc(O)c(O)c(O)c2)c1)c1cc(O)c(O)c(OC(=O)c2cc(O)c(O)c(O)c2)c1`, for which the AC50 was 9.09 µM (active).

With `CNS(=O)(=O)c1cc(C(=O)N2CCC(CCN3C4CCC3CC(n3c(C)nc5ccccc53)C4)(c3cccc(F)c3)CC2)c(Cl)cc1F` (stereo not given), the AC50 was 33.7 µM (active).

For the compound `CCCCCCCCCCCCCCCO`, the AC50 is 32.6 µM (active).

For `CN(C)c1ccc(Cc2ccc(N(C)C)cc2)cc1`, the result was inactive.

For `CCCCC(CC)COC(=O)c1ccc(C(=O)OCC(CC)CCCC)cc1` (stereo not given), the outcome was inactive.

Turning to `Cc1c(-c2cccnc2)c2ccccc2n1CCCCC(=O)O`, the outcome was inactive.

Regarding `COC(=O)CC(=O)OC`, the outcome was inactive.

For `Fc1ccccc1[C@@H](F)COC1CCC(Nc2ncnc3[nH]ncc23)CC1` (stereo not given in full), the AC50 is 30.2 µM (active).

Regarding `CCCC(=O)OCC`, the result was inactive.

As to `Cn1c(=O)c2c(ncn2C)n(C)c1=O`, the outcome was inactive.

Regarding `O=C1CCC(N2C(=O)c3ccccc3C2=O)C(=O)N1` (stereo not given), the outcome was inactive.

For `CCOCCOCCOCCO`, the outcome was inactive.

On to `Cc1ccc(S(=O)(=O)O)cc1C`, for which the outcome was inactive.

As for `C=CCCCCCCCCC(=O)O`, the result was inactive.

As to `CCc1cc(SCc2sc(-c3ccc(C(F)(F)F)cc3)nc2CN2CCN(c3ccc(OC)cc3)CC2)ccc1OCC(=O)O`, the AC50 is 12 µM (active).

For the compound `O=C(NS(=O)(=O)/C=C/c1ccccc1)c1ccc(F)cc1Cl`, the result was inactive.

As to `CC(=O)OCCC(C)C`, the outcome was inactive.

With `CC(C)=CCCC(C)CCO` (stereo not given), the outcome was inactive.

For the compound `CC(C)CCCCCCOC(=O)c1ccc(C(=O)OCCCCCCC(C)C)c(C(=O)OCCCCCCC(C)C)c1`, the result was inactive.

`O=C1OC(=O)C2C3C=CC(C3)C12` (stereo not given): the result was inactive.

In the case of `Oc1ccc2c(c1)-c1ccccc1C2`, the outcome was inactive.
